What was measured:
Assay in all cases: PBM binding z-score (relative to random genomic background probes); higher = stronger binding; sequences stand for … in GC…GCGATTGACAGCGTAGAATGAAGG
[1] = system: RARb homodimer (NR concentration 270 nM)
Summary of the method: (§1)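 Custom Agilent 4×180K protein-binding microarrays carried double-stranded probes. Their 34-nt variable regions held direct-repeat seeds, single-nucleotide variants, half-site ablations and random human genomic background sequences. Arrays were incubated 1 h with ligand-free nuclear receptor dimers in PBS pH 7.4, 2% milk, 0.02% Triton X-100, 1 mM DTT, 0.2 mg/mL BSA and 0.4 mg/ml salmon testes DNA. Antibodies against each partner (one per run) detected binding, and scanned fluorescence was regression-normalized. Binding z-scores use random background probes as reference.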

[2] = system: RARg:RXRa (NR concentration 270 nM, RXRa partner concentration 90 nM)
Summary of the method: as §1

[3] = system: RARg homodimer (NR concentration 270 nM)
Summary of the method: as §1

[4] = system: RXRa DBDmut IVT, anti-RXR (DBD mutation: RXRa K156A/R161A, NR concentration 90 nM)
Summary of the method: as §1

[5] = system: RXRa homodimer (NR concentration 180 nM)
Summary of the method: as §1

[6] = system: THRa:RXRa (NR concentration 90 nM, RXRa partner concentration 90 nM)
Summary of the method: as §1

[7] = system: THRa homodimer (NR concentration 90 nM)
Summary of the method: as §1

[8] = system: VDR:RXRa (NR concentration 270 nM, RXRa partner concentration 90 nM)
Summary of the method: as §1

[9] = system: VDR homodimer (NR concentration 270 nM)
Summary of the method: as §1

CTACCAAGGTGAACTAGGTCGTTGATTACTATTC
PBM binding z-score [1]: 1.98 | PBM binding z-score [2]: 1.45 | PBM binding z-score [3]: 1.42 | PBM binding z-score [4]: 0.925 | PBM binding z-score [5]: 1.49 | PBM binding z-score [6]: 2.82 | PBM binding z-score [7]: 1.68 | PBM binding z-score [8]: 3.56 | PBM binding z-score [9]: 0.82

TCTAGTTGGTCACGGCGGTCACACACGACGGGTA
PBM binding z-score [1]: 2.92 | PBM binding z-score [2]: 2.1 | PBM binding z-score [3]: 2.76 | PBM binding z-score [4]: 0.889 | PBM binding z-score [5]: 1.34 | PBM binding z-score [6]: 0.79 | PBM binding z-score [7]: 0.372 | PBM binding z-score [8]: 1.82 | PBM binding z-score [9]: 0.652

ATCTCTAGGTAACAAGTTCAGTTAAAGAGAGGAC
PBM binding z-score [1]: 1.9 | PBM binding z-score [2]: 1.37 | PBM binding z-score [3]: 1.45 | PBM binding z-score [4]: 0.748 | PBM binding z-score [5]: 0.837 | PBM binding z-score [6]: 1.73 | PBM binding z-score [7]: 1.16 | PBM binding z-score [8]: 2.23 | PBM binding z-score [9]: 2.34

AGAATGAGGTTAGTAAGATCAGGGAATTGCGGTC
PBM binding z-score [1]: 0.918 | PBM binding z-score [2]: 0.607 | PBM binding z-score [3]: 0.689 | PBM binding z-score [4]: 0.175 | PBM binding z-score [5]: 0.741 | PBM binding z-score [6]: 1.33 | PBM binding z-score [7]: 0.245 | PBM binding z-score [8]: 0.837 | PBM binding z-score [9]: 0.435

TCATATAGGTAAAGGTGAATGTCGAACGATATGA
PBM binding z-score [1]: 1.3 | PBM binding z-score [2]: 1.37 | PBM binding z-score [3]: 1.21 | PBM binding z-score [4]: 0.686 | PBM binding z-score [5]: 1.9 | PBM binding z-score [6]: 1.16 | PBM binding z-score [7]: -0.293 | PBM binding z-score [8]: 0.919 | PBM binding z-score [9]: -0.0294

TCTATTAGTTGAAGGGCAACCCACGAGTCCGTTT
PBM binding z-score [1]: 1.55 | PBM binding z-score [2]: 0.894 | PBM binding z-score [3]: 0.882 | PBM binding z-score [4]: 1.69 | PBM binding z-score [5]: 0.809 | PBM binding z-score [6]: 0.474 | PBM binding z-score [7]: 0.28 | PBM binding z-score [8]: 1.1 | PBM binding z-score [9]: 1.81

ATCTCTAGGTAAAGATCAGTGAAAGATCGATAGA
PBM binding z-score [1]: -0.585 | PBM binding z-score [2]: 0.367 | PBM binding z-score [3]: 0.528 | PBM binding z-score [4]: -0.253 | PBM binding z-score [5]: 0.257 | PBM binding z-score [6]: 0.044 | PBM binding z-score [7]: -0.362 | PBM binding z-score [8]: -0.0816 | PBM binding z-score [9]: -0.142

CGACCAAGGTCAAGGTCAGTGAAAGAGACTCGAA
PBM binding z-score [1]: 4.91 | PBM binding z-score [2]: 6.66 | PBM binding z-score [3]: 7.49 | PBM binding z-score [4]: 3.4 | PBM binding z-score [5]: 6.54 | PBM binding z-score [6]: 4.31 | PBM binding z-score [7]: 2.79 | PBM binding z-score [8]: 4.82 | PBM binding z-score [9]: 2.52

ATCGAAAGGTCGTAAGGTGAGTATACAGAAAGGC
PBM binding z-score [1]: 3.06 | PBM binding z-score [2]: 4.61 | PBM binding z-score [3]: 3.87 | PBM binding z-score [4]: 1.72 | PBM binding z-score [5]: 5.29 | PBM binding z-score [6]: 3.35 | PBM binding z-score [7]: 1.64 | PBM binding z-score [8]: 3.26 | PBM binding z-score [9]: 1.24

AATCAAAGTTCACTAGGTAACGTAAGATTCAGCT
PBM binding z-score [1]: 3.41 | PBM binding z-score [2]: 4.44 | PBM binding z-score [3]: 4.91 | PBM binding z-score [4]: 4.32 | PBM binding z-score [5]: 3.38 | PBM binding z-score [6]: 2.02 | PBM binding z-score [7]: 0.0511 | PBM binding z-score [8]: 3.91 | PBM binding z-score [9]: 3.46

GTTATTAGTTGAAAGGGCAACCGAATGATTCTCG
PBM binding z-score [1]: 2.41 | PBM binding z-score [2]: 1.75 | PBM binding z-score [3]: 1.95 | PBM binding z-score [4]: 1.16 | PBM binding z-score [5]: 1.64 | PBM binding z-score [6]: 1.18 | PBM binding z-score [7]: 0.669 | PBM binding z-score [8]: 1.24 | PBM binding z-score [9]: 1.55

CGTCCAAGGTCATAGGATGTCAGTGAAGACAGAT
PBM binding z-score [1]: 4.04 | PBM binding z-score [2]: 5.95 | PBM binding z-score [3]: 6.37 | PBM binding z-score [4]: 3.93 | PBM binding z-score [5]: 6.11 | PBM binding z-score [6]: 4.28 | PBM binding z-score [7]: 2.46 | PBM binding z-score [8]: 4.77 | PBM binding z-score [9]: 3.2

CCTTACGGTTCACTCCAGGTTATAGCATCGGAGT
PBM binding z-score [1]: 1.62 | PBM binding z-score [2]: 1.48 | PBM binding z-score [3]: 0.86 | PBM binding z-score [4]: 3.44 | PBM binding z-score [5]: 1.89 | PBM binding z-score [6]: 4.66 | PBM binding z-score [7]: 1.33 | PBM binding z-score [8]: 3.4 | PBM binding z-score [9]: 3.65

TCTCGGAGGACACGGAGGTCAGAGCTTTCCAGAG
PBM binding z-score [1]: 3.7 | PBM binding z-score [2]: 3.54 | PBM binding z-score [3]: 3.91 | PBM binding z-score [4]: 0.792 | PBM binding z-score [5]: 2.47 | PBM binding z-score [6]: 3.34 | PBM binding z-score [7]: 1.77 | PBM binding z-score [8]: 3.39 | PBM binding z-score [9]: 2

GCGACTCGGGCATCAGCAGGTTACCATAACTTAA
PBM binding z-score [1]: 0.226 | PBM binding z-score [2]: 0.257 | PBM binding z-score [3]: 0.0755 | PBM binding z-score [4]: -0.281 | PBM binding z-score [5]: 0.133 | PBM binding z-score [6]: 0.266 | PBM binding z-score [7]: -0.36 | PBM binding z-score [8]: -0.42 | PBM binding z-score [9]: -0.501

CCTTACGGGTCACTCCAGGTTATAGCTTCGGAGT
PBM binding z-score [1]: 3.13 | PBM binding z-score [2]: 4.36 | PBM binding z-score [3]: 4.47 | PBM binding z-score [4]: 1.65 | PBM binding z-score [5]: 4.42 | PBM binding z-score [6]: 4.92 | PBM binding z-score [7]: 0.616 | PBM binding z-score [8]: 3.95 | PBM binding z-score [9]: 1.61

From the supplement of paper PMC6555819
